Screening data deposited in PubChem by The Scripps Research Institute Molecular Screening Center.
IDE inh – inhibitors of human insulin-degrading enzyme in cells. HEK cells, FAbetaB cleavage, fluorescence polarization. actives 0.41% (n = 320,000). P14735. inhibition, % at 5.59 µM. AID 434962;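 active = percent inhibition above the average of all tested compounds plus 3 SD, set per screening campaign, cut at about 16% in these data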;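 note: IDE supplied by intact live HEK cells; FP after avidin binding of uncleaved biotin substrate so inhibition keeps polarization high; 0% = DMSO wells and 100% = 60 µM reference IDE inhibitor Ii1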
NOD2-RIPK2 inh – inhibitors of human NOD2-RIPK2 interaction | CHO BLA complementation NOD2-RIPK2, CCF4 ratio | inhibition, % at 4.98 µM | AID 624267 | actives 0.38% (n = 360,000); in the data active = inhibition above about 21%;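 note: 0% = vehicle only and 100% = reference blocker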
IDE cell activ – boosts human insulin-degrading enzyme activity in HEK cells | activation, % at 5.96 µM | actives 0.073% (n = 340,000) | FAbeta-B cleavage, fluorescence polarization; 0% vehicle, 100% cell-free pure enzyme wells;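 active = activation above the mean of all tested compounds plus 3 SD, set per screening campaign, cut at about 17% in these data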
TLR9-MyD88 block – TLR9-MyD88 interaction inhibition; inhibition, % at 4.98 µM; AID 504734; actives 0.21% (n = 340,000); Q9NR96+Q99836; CHO BLA complementation TLR9-MyD88, CCF4 FRET ratio;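 active = inhibition above the mean over all tested compounds plus 3 SD, cut at about 21% in these data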;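 note: 0% = DMSO only wells and 100% = clavulanate BLA inhibitor control wells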
Target sequence (Q99836 whole entry, looked up): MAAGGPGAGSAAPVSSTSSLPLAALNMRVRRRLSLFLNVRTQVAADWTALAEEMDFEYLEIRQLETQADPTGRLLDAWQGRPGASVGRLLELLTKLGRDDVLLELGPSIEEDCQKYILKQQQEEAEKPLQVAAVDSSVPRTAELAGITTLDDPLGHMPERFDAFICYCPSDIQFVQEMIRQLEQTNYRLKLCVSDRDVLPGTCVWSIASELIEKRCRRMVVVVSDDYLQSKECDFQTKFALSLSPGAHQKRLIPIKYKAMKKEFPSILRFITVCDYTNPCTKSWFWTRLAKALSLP
Target sequence (Q9NR96 whole entry, looked up): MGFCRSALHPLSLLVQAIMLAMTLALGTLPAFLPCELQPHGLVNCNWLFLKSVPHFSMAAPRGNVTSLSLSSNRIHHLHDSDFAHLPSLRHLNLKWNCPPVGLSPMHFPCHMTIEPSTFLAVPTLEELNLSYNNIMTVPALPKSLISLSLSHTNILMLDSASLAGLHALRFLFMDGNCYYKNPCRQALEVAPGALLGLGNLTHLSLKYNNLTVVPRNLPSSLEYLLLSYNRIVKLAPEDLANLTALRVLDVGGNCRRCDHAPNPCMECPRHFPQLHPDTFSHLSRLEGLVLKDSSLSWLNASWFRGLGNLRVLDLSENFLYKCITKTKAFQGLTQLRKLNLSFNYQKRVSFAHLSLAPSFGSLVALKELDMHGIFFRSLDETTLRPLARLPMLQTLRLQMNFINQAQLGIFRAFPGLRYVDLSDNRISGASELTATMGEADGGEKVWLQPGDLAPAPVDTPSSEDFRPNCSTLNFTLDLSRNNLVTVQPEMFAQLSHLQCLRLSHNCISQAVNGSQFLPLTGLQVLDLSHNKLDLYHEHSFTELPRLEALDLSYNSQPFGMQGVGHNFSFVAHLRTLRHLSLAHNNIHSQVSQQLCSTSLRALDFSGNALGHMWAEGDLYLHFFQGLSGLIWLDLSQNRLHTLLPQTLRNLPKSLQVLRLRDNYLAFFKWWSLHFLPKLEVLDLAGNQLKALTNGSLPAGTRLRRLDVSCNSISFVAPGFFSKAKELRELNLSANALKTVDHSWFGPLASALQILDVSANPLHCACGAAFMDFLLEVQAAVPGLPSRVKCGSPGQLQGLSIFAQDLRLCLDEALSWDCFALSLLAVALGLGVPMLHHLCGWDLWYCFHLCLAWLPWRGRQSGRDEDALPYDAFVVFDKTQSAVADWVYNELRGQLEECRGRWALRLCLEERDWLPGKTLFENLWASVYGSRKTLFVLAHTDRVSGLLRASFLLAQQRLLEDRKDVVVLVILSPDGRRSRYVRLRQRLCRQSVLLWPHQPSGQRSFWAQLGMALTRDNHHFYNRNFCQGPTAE
TLR4 MyD88 comp – inhibitors of human TLR4-MyD88 binding; inhibition, % at 8.4 µM; HeLa CL3-4 TLR4/MyD88 BLA complementation, FRET ratio; actives 0.18% (n = 200,000); O00206+Q99836; in the data active = inhibition above about 25%;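 note: 0% = vehicle and 100% = reference inhibitor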
IDE cell inh cf – cellular human IDE inhibition, confirmation; shares compounds with IDE inh; HEK cells, FAbetaB cleavage, fluorescence polarization; inhibition, % at 5.59 µM; actives 51% (n = 1,200); AID 435028;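 active = mean inhibition across triplicate wells above the cutoff set by the earlier primary insulin-degrading enzyme screen, cut at about 16% in these data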;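 note: 0% = DMSO wells and 100% = 60 µM reference IDE inhibitor Ii1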
HEK293 tox – HEK cell cytotoxicity, counter-screen for IDE inhibitors | AID 449730 | HEK293 cytotoxicity, ATP luminescence | actives 28% (n = 1,200) | shares compounds with IDE inh | inhibition, % at 5.59 µM; in the data active = inhibition above about 22%;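 note: 0% = vehicle wells and 100% = reference cytotoxic drug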
* marks the source's active call; other numbers are inactive results; nt = not tested or not shown. Rows were chosen to be rich in hits. Some 0.86% of all compounds tested hit in one or more screens of this group.

SMILES	IDE inh	NOD2-RIPK2 inh	IDE cell activ	TLR9-MyD88 block	TLR4 MyD88 comp	IDE cell inh cf	HEK293 tox
CC(C)=NN1C(c2nonc2N)=NOC1(C)C	2.8	-14.8	nt	nt	nt	nt	nt
C=CCN(C(=O)CSc1nc2[nH]ncc2c(=O)n1-c1ccccc1OC)c1ccccc1	17.7*	-17.2	-13.3	-5.7	-4.9	12.8	2.5
CSc1nnc(N2C(=O)C(O)=C(C(=O)c3ccco3)C2c2cccc(Cl)c2)s1 (stereo not drawn)	28.9*	-7.0	-6.2	2.9	nt	6.7	7.2
COc1ccc(C(=O)Nc2ccccc2N2CCCCC2)cc1[N+](=O)[O-]	5.7	-4.9	2.4	-4.3	-9.2	nt	nt
COC(=O)c1ccc(N2C(c3cc(OC)cc(OC)c3)=Cc3ccc(-c4cccnc4)cc3C2CC(=O)C2CC2)cc1 (stereo not drawn)	nt	-7.7	nt	nt	nt	nt	nt
Fc1ccc(-c2ccnc(=S)[nH]2)cc1	39.6*	-9.9	-23.9	2.3	4.3	7.6	12.1
O=C(Nc1ccc2ccccc2c1)c1ccc2[nH]c(=O)c(=O)[nH]c2c1	20.2*	2.7	-18.9	11.1	nt	12.6	9.6
CCOC(=O)C1CCCN(C2=NC(=O)/C(=C/c3ccc(O)c(OCC)c3)S2)C1 (stereo not drawn)	23.4*	6.0	-25.3	7.9	nt	71.5*	10.6
C/C(=N\Nc1ncnc2sc(C)c(C)c12)c1ccccn1	47.8*	-6.7	-16.2	-10.4	nt	35.7*	118.2*
O=c1oc2c3c4c(cc2c(C(F)(F)F)c1CCN1CCOCC1)CCCN4CCC3	36.9*	19.4	-49.1	14.6	8.2	67.7*	9.5
CNC(=S)N1CCN(c2nc(-c3ccc(Cl)cc3)cs2)CC1	17.7*	-5.5	-13.4	6.0	nt	8.1	23.2*
COCCNC(=S)N1CCN(c2nc(-c3ccc(Cl)cc3)cs2)CC1	17.1*	-9.5	-17.5	11.1	nt	11.4	15.3
O=c1[nH]c(=O)n(Cc2ccc(Oc3ccccc3)cc2)cc1Br	5.5	-2.0	-0.4	-3.0	nt	nt	nt
N#CC(c1ccccc1)c1cnccn1 (stereo not drawn)	2.5	1.6	5.1	-0.3	nt	nt	nt
CS(=O)(=O)N(CCC#N)Cc1ccc(C=O)o1	0.1	-0.3	2.3	2.0	10.4	nt	nt
COc1cc(/C=C2\SC(=S)N(NC(=O)c3ccc(O)cc3)C2=O)ccc1O	85.4*	12.6	-85.1	-0.6	nt	150.2*	9.6
CC(=O)Nc1ccc(C2=NNC(=Nc3ccc(S(=O)(=O)N4CCOCC4)cc3)SC2)cc1	21.7*	-2.6	-29.1	-4.0	nt	8.5	15.2
CC(=O)c1cccc(OCC(=O)N2CCN(c3ccc(C(F)(F)F)cn3)CC2)c1	22.3*	-4.2	-19.4	-0.9	-16.7	19.1*	5.9
CCN(CC(=O)NCc1ccc(Cl)cc1)C(=O)Cc1ccccc1[N+](=O)[O-]	nt	-10.6	1.4	9.6	nt	nt	nt
N=c1oc2c3c4c(cc2cc1C(=O)Nc1ccccc1)CCCN4CCC3	51.1*	-6.9	-29.7	7.3	2.0	25.9*	20.6
Cc1cc(/C=C\c2ccc3cc(N(C)C)ccc3[n+]2C)c(C)n1-c1ccccc1	25.6*	6.7	-44.5	-0.6	nt	85.1*	116.9*
Clc1ccc(C[n+]2csc3ccccc32)cc1	19.6*	4.4	-24.4	5.5	6.9	9.9	12.4
CCN(CC)CCCNC(=S)N1CCN(c2nc(-c3ccc(F)cc3)cs2)CC1	4.4	6.4	-12.4	-9.3	nt	nt	nt
CCN(C(=O)COC(=O)c1ccc(C)c(S(=O)(=O)N2CCCCC2)c1)C1CCS(=O)(=O)C1 (stereo not drawn)	4.0	2.2	-0.3	-7.3	nt	nt	nt
COc1ccc(Cc2nc3ccc(C(=O)N(C)CC4COCCO4)cc3o2)cc1 (stereo not drawn)	8.2	4.9	-0.3	4.2	nt	nt	nt
SMILES	IDE inh	NOD2-RIPK2 inh	IDE cell activ	TLR9-MyD88 block	TLR4 MyD88 comp	IDE cell inh cf	HEK293 tox
O=C(Nc1ccc2nc(-c3cccs3)[nH]c2c1)c1cccs1	20.6*	-5.8	-3.6	-6.7	-5.5	10.3	22.4*
O=C(CCC(=O)OCC(=O)c1ccccc1)Nc1cccc2cccnc12	-3.8	-9.1	-0.6	-8.1	-0.6	nt	nt
CCC1Oc2ccccc2N(CC(=O)NCCCN2CCCCC2CC)C1=O (stereo not drawn)	-3.4	5.5	3.0	-3.3	0.9	nt	nt
COc1cc(/C=C2\SC(=S)N(Nc3ccccc3)C2=O)ccc1O	128.5*	1.4	-114.0	-19.9	-2.2	142.4*	9.1
CCOC(=O)C1=C(c2ccccc2)N=c2sc(=Cc3cc(OC)c(OC)c(OC)c3)c(=O)n2C1c1cccs1 (stereo not drawn)	nt	4.1	nt	nt	nt	nt	nt
CCc1cc(C(=O)NNC(=S)NC(C)c2ccccc2)cs1 (stereo not drawn)	18.7*	10.5	-5.2	-13.2	-8.2	6.9	15.1
O=C(NN1C(=O)/C(=C/c2ccc(O)c(O)c2)SC1=S)c1ccccc1	42.6*	2.8	-42.8	-3.9	nt	87.0*	16.8
O=C(NCCCN1CCOCC1)C(=O)N/N=C/c1cccc2ccccc12	16.1*	-20.1	5.7	-4.0	nt	3.8	2.9
N#Cc1ccc(C(C(=O)NC2CCCCC2)n2c(=O)c(-c3ccco3)nc3ccccc32)cc1 (stereo not drawn)	nt	-1.1	nt	nt	nt	nt	nt
CCc1cc(C(=O)NNC(=S)NC2CCCCC2)cs1	-4.5	-0.5	-3.5	-4.3	nt	nt	nt
Cc1ccc(C)c(OCC(=O)Nc2ccc3c(c2)OCO3)c1C	-2.8	10.6	2.8	0.2	0.6	nt	nt
O=C(NC1=C(Nc2ccc(Cl)cc2)C(=O)c2ccccc2C1=O)c1ccccc1	-5.7	-8.7	0.7	-4.3	-14.4	nt	nt
CN(C)c1ccc(/C=C2\SC(=S)N(Nc3ncc(C(F)(F)F)cc3Cl)C2=O)cc1	48.7*	1.2	-154.5	-0.3	17.2	129.9*	10.2
O=C(CCCCl)Oc1ccc2cc(-c3ccc4ccccc4n3)c(=O)oc2c1	37.0*	7.7	-49.4	8.9	3.7	52.2*	4.2
CCN(CC)c1ccc(/C=C(\C#N)C(=O)NCc2ccco2)cc1	90.2*	nt	nt	nt	1.6	51.8*	14.5
Cc1[nH]c2ccccc2c1CC#N	-6.5	8.0	5.1	3.7	nt	nt	nt
COc1ccc(C(=O)CSc2n[nH]c(=O)n2Cc2ccco2)cc1	17.7*	2.1	3.2	1.0	nt	9.7	11.8
Cc1ccccc1NC(=S)N1CCN(c2ccccc2C)CC1	-3.3	5.2	0.7	-16.2	nt	nt	nt
CCN(CC)c1ccc(/C=N/NC(=O)c2cccc(S(=O)(=O)Nc3ccccc3OC)c2)cc1	2.0	5.1	-4.3	9.8	10.6	nt	nt
O=C(NCCC1=CCCCC1)c1cc2ccccc2oc1=O	3.0	-2.9	-1.2	-5.6	nt	nt	nt
Brc1cccc(-c2nc3c4ccccc4ccn3c2CC2CCCCC2)c1	nt	-15.0	nt	nt	nt	nt	nt
COc1cc(/C=C2/SC(=S)N(CC3CCCO3)C2=O)ccc1O (stereo not drawn)	107.6*	4.3	-94.7	2.1	-0.5	175.1*	13.4
CCCc1cc(C(=O)N2CCN(c3ccc(C(F)(F)F)cn3)CC2)sc1C	16.5*	-9.2	-29.5	-2.2	nt	4.2	16.2
Cc1cc(C)n2c(Nc3ccc4c(c3)OCCO4)c(-c3ccccn3)nc2n1	nt	-4.9	nt	nt	nt	nt	nt
